Compound activity as filed in PubChem.
HIV RNase H inh-1 – blocks HIV-1 RNase H cleavage of RNA/DNA duplex; P04585; RT-RNase H RNA/DNA duplex cleavage, fluorescence; inhibition, % at 10 µM; 65,000 compounds, 1.9% hits; in the data active = inhibition above about 50%
RmlCD inh mix – mixture blocks RmlC and RmlD coupled enzyme activity | 110,000 compounds, 0.39% hits | RmlC/RmlD coupled enzyme inhibition, 384-well mixture HTS | inhibition, % at 5.5 µM | AID 1532; in the data active = inhibition above about 30%, passing the limit was not always enough; inconclusive = no clear call, values can overlap the other calls
HIV RNase H inh-2 – confirmation of HIV-1 reverse transcriptase RNase H inhibitors; AID 651; shares compounds with HIV RNase H inh-1; Recombinant RT RNase H, fluorescent RNA/DNA duplex cleavage; inhibition, % at 10 µM; 1,000 compounds, 39% hits; in the data active = inhibition above about 48%; inconclusive = no clear call, values can overlap the other calls
Numbers stand for hits. Only a selection was taken, and hits are over-represented in it overall.

For C=CCOC(=O)C1=C[C@@H](C2CCCCC2)C[C@@H](OCc2ccc(CO)cc2)O1 the results were RmlCD inh mix inactive.
`COc1ccc(C(=O)n2c(SC)nc3cc4c(cc32)OCCO4)cc1` gave RmlCD inh mix inactive.
Screening CCCCN1Cc2cc(C(=O)c3cc(OC)ccc3O)cnc2NC1=O returned RmlCD inh mix inactive.
Screening OCC[C@H]1C[C@@H](O)[C@H](O)[C@@]2(CCCCO2)O1 returned RmlCD inh mix inactive.
Screening N#CC1=C(N)SC(N)=C(C#N)C1Cc1ccccc1 returned HIV RNase H inh-1 inactive and RmlCD inh mix inactive.
CCC1CCC2(CC1)NNC(=S)NN2 was read as RmlCD inh mix inactive.
`COc1ccccc1CNC(=O)c1cc2c(=O)n(C)c3ccccc3c2n1C` gave HIV RNase H inh-1 89 and HIV RNase H inh-2 88.
Screening Cc1cccc(NC(=O)c2nc[nH]c2C(=O)N[C@@H](C)C(=O)OC(C)(C)C)c1 returned RmlCD inh mix inactive.
`COc1cc(-c2nnc(SCC3(c4ccccc4)OCCO3)o2)cc(OC)c1OC` gave RmlCD inh mix inactive.
Screening Cc1ccc(C)c(Cn2c(=O)n(CCCC(=O)NCc3ccco3)c(=O)c3sccc32)c1 returned RmlCD inh mix inactive.
For Cn1c(SCC#N)nnc1-c1cnccn1 the results were RmlCD inh mix inactive.
`COc1ccc(CNc2nc(NCc3ccc(OC)cc3)n(C(=O)c3ccccc3[N+](=O)[O-])n2)cc1` gave RmlCD inh mix inactive.
`Cc1ccc2nc(-c3cccc(S(=O)(=O)N(C)C)c3)cn2c1` gave HIV RNase H inh-1 inactive and RmlCD inh mix inactive.
`CCOc1ccc2[nH]c(=O)c(CN(Cc3ccc(F)cc3)C(=O)c3ccco3)cc2c1` gave HIV RNase H inh-1 inactive and RmlCD inh mix inactive.
For CCC1CCCCN1S(=O)(=O)c1ccc(S(=O)(=O)N2CCN(S(=O)(=O)CC)CC2)cc1 (configuration not stated) the results were HIV RNase H inh-1 51, RmlCD inh mix inactive and HIV RNase H inh-2 57.
Screening O=C(CSc1ncnc2scc(-c3ccc(Cl)cc3)c12)NCc1ccc2c(c1)OCO2 returned RmlCD inh mix inactive.
Screening CC(C)CN(C(=O)COC(=O)c1ccc2c(c1)NC(=O)CS2)C1CCS(=O)(=O)C1 (configuration not stated) returned HIV RNase H inh-1 77, RmlCD inh mix inactive and HIV RNase H inh-2 79.
Screening N=c1c(C(=O)NCC2CCCO2)cc2c(=O)n3ccccc3nc2n1Cc1cccnc1 (configuration not stated) returned HIV RNase H inh-1 inactive and RmlCD inh mix inactive.
Screening CCOc1cccc(Nc2cc3n(c(=O)n2)CCc2cc(OC)c(OC)cc2-3)c1 returned RmlCD inh mix inactive.
COC(=O)C(C(=O)OC)C(C(C)C)C(C(=O)OC)C(=O)OC was read as HIV RNase H inh-1 inactive and RmlCD inh mix inactive.
Screening COc1ccc(-c2c(C)oc3c(CN4CCN(CCO)CC4)c(O)ccc3c2=O)cc1OC returned HIV RNase H inh-1 inactive.
Screening COc1ccc(-n2nc3cc(C)c(NC(=O)CC(C)C)cc3n2)cc1 returned HIV RNase H inh-1 65, RmlCD inh mix inactive and HIV RNase H inh-2 61.
`Cc1ccc(S(=O)(=O)NC(=O)c2ccc(-c3ccc(-c4ccccc4)cc3)o2)c(C)c1` gave RmlCD inh mix inactive.
`Cc1cc(C(F)(F)F)nc(SCC(=O)NC2=NC(=O)C(C)S2)n1` (configuration not stated) gave HIV RNase H inh-1 60.3 and HIV RNase H inh-2 inconclusive.
`CC(C)Sc1nc2c(c(=O)[nH]c(=O)n2C)n1Cc1ccc(Cl)cc1` gave HIV RNase H inh-1 inactive and RmlCD inh mix inactive.
For Clc1ccc(-c2ccc(-c3nn4c(-c5ccco5)nnc4s3)o2)cc1 the results were HIV RNase H inh-1 99, RmlCD inh mix inactive and HIV RNase H inh-2 inconclusive.
`Cc1cccc(/C=C2/S/C(=N/N=C3\CC4CCC3(C)C4(C)C)NC2=O)c1` (configuration not stated) gave RmlCD inh mix inactive.
C=CCc1ccc(O)c(-c2ccc(O)c(CC=C)c2)c1 was read as RmlCD inh mix inactive.
For O=c1c2ccccc2nc2n1CCC2O (configuration not stated) the results were RmlCD inh mix inactive.
CC(=O)O[C@H]1CC(C)(C)C(=C=C/C(C)=C/C=C/C(C)=C/C=C/C=C(C)/C=C/C=C(\C)C(=O)C[C@@]23O[C@]2(C)C[C@@H](O)CC3(C)C)[C@](C)(O)C1 was read as RmlCD inh mix inactive.
`O=C(NCc1nc2ccccc2[nH]1)C1=C[C@H](c2coc3ccccc3c2=O)C[C@H](OCc2ccc(CO)cc2)O1` gave RmlCD inh mix inactive.
`COc1cc(/C=N/Nc2nn3cnnc3c3ccccc23)ccc1O` gave RmlCD inh mix inactive.
CCn1c(SCC(=O)Nc2ccc3c(c2)c2ccccc2n3CC)nnc1-c1ccco1 was read as HIV RNase H inh-1 100 and HIV RNase H inh-2 inactive.
Screening Cc1noc(C)c1CSc1nnc2scc(-c3ccccc3)n12 returned HIV RNase H inh-1 63.1, RmlCD inh mix inactive and HIV RNase H inh-2 inactive.
`CCCOc1ccc(C(=O)Nn2c(C)nc3ccccc3c2=O)cc1` gave HIV RNase H inh-1 72, RmlCD inh mix inactive and HIV RNase H inh-2 inactive.
Screening O=C(CSc1ccccn1)Nc1nncs1 returned RmlCD inh mix inactive.
For COC(=O)c1ccccc1S(=O)(=O)N(Cc1cc2cc3c(cc2[nH]c1=O)OCO3)C1CCCCC1 the results were HIV RNase H inh-1 53 and HIV RNase H inh-2 52.
Screening Cc1ccccc1N1C(=O)C(Cl)=C(N2CCCCCC2)C1=O returned HIV RNase H inh-1 inactive and RmlCD inh mix inactive.
For Cc1ccccc1-n1c(SCC(=O)c2cc(C)n(C)c2C)nnc1-c1ccncc1 the results were HIV RNase H inh-1 inactive and RmlCD inh mix inactive.
Screening CCOc1cc(-c2nc3ccccn3c2NCC2CCCO2)ccc1O (configuration not stated) returned HIV RNase H inh-1 inactive and RmlCD inh mix inactive.
CC1Cc2ccccc2N1C(=O)c1cc2c(=O)n3ccccc3nc2n1C (configuration not stated) was read as HIV RNase H inh-1 inactive and RmlCD inh mix inactive.
C[C@H]1C=C(C(=O)O)O[C@@H](OCc2ccc(CO)cc2)C1 was read as RmlCD inh mix inactive.
Cn1cc(C2NC(=O)c3c(sc4c3CCCC4)N2)c2ccccc21 (configuration not stated) was read as HIV RNase H inh-1 69 and HIV RNase H inh-2 inconclusive.
O=C(NCCO)c1ccc2nc(-c3ccco3)c(-c3ccco3)nc2c1 was read as RmlCD inh mix inactive.
`Cn1c(N)c(C#N)c2c(c1=S)CSC(C)(C)C2` gave HIV RNase H inh-1 inactive and RmlCD inh mix inactive.
`O=c1c(-c2nc3ccccc3s2)cccn1Cc1ccc(Cl)c(Cl)c1` gave RmlCD inh mix inactive.
`COCCn1c(SCc2c(F)cccc2Cl)nc2c1c(=O)[nH]c(=O)n2C` gave HIV RNase H inh-1 57, RmlCD inh mix inactive and HIV RNase H inh-2 inactive.
Screening CC1SC(c2cccc(Cl)c2)NC1=O (configuration not stated) returned HIV RNase H inh-1 60, RmlCD inh mix inactive and HIV RNase H inh-2 inactive.
C=CCn1c(SCC(=O)NC(=O)NCc2ccco2)nc2sc(C)c(C)c2c1=O was read as HIV RNase H inh-1 92, RmlCD inh mix inactive and HIV RNase H inh-2 63.
Cc1cc(C(=O)NCCCn2ccnc2)cs1 was read as HIV RNase H inh-1 inactive and RmlCD inh mix inactive.
For O=C(CSc1nc2ccccc2c2nc3ccccc3n12)NCc1ccco1 the results were HIV RNase H inh-1 84, RmlCD inh mix inactive and HIV RNase H inh-2 64.
NNc1nnc(-c2ccccc2)c(-c2ccccc2)n1 was read as RmlCD inh mix inactive.
For CCC(C)n1c(SCC(=O)NC(=O)Nc2ccc3c(c2)OCCO3)nc2ccccc2c1=O (configuration not stated) the results were HIV RNase H inh-1 inactive and RmlCD inh mix inactive.
COc1cc(C(=O)OCC(=O)Nc2cc(C)on2)ccc1OCc1ccccc1Cl was read as HIV RNase H inh-1 52, RmlCD inh mix inactive and HIV RNase H inh-2 inactive.
